In PubChem BioAssay AID1159580 (chemical genetic matrix, 2015):
“And” between values parts separate entries of the source, which are not always exact repeats. Identical values can stand only once. Out of some 5,500 compounds screened, about 2,000 (36%) were called active. Inconclusive results (about 18%) are left out. No stated cut-off is given here; in the data, active means normalized growth mostly below about 0.91 (no sharp cut-off); inconclusive means no clear call, values can overlap the other calls; inactive means mostly above about 0.92. The list shows a part of the results.

Experiment: chemical genetic growth profiling, strain panel (AID 1159580);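 further: tested at 20 µM; growth read once vehicle control cultures reached saturation at 30 °C; 1 = growth at the plate median or of vehicle wells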
Conditions: growth OD
[1] = S. cerevisiae deletion strains, locus YAL013W, strain DEP1, stronger effect = lower value
[2] = S. cerevisiae deletion strains, locus YBR229C, strain ROT2, stronger effect = lower value
[3] = S. cerevisiae deletion strains, locus YDL101C, strain DUN1, stronger effect = lower value
[4] = S. cerevisiae deletion strains, locus YDL134C, strain PPH21, stronger effect = lower value
[5] = S. cerevisiae deletion strains, locus YDR150W, strain NUM1, stronger effect = lower value
[6] = S. cerevisiae deletion strains, locus YEL061C, strain CIN8, stronger effect = lower value
[7] = S. cerevisiae deletion strains, locus YGR078C, strain PAC10, stronger effect = lower value
[8] = S. cerevisiae deletion strains, locus YHR030C, strain SLT2, stronger effect = lower value
[9] = S. cerevisiae deletion strains, locus YHR087W, strain rtc3, stronger effect = lower value
[10] = S. cerevisiae deletion strains, locus YJR043C, strain POL32, stronger effect = lower value
[11] = S. cerevisiae deletion strains, locus YJR075W, strain HOC1, stronger effect = lower value
[12] = S. cerevisiae deletion strains, locus YLR039C, strain RIC1, stronger effect = lower value
[13] = S. cerevisiae deletion strains, locus YLR058C, strain SHM2 (second series), stronger effect = lower value
[14] = S. cerevisiae deletion strains, locus YLR085C, strain ARP6, stronger effect = lower value
[15] = S. cerevisiae deletion strains, locus YLR262C, strain YPT6, stronger effect = lower value
[16] = S. cerevisiae deletion strains, locus YML094W, strain GIM5, stronger effect = lower value
[17] = S. cerevisiae deletion strains, locus YMR219W, strain ESC1, stronger effect = lower value
[18] = S. cerevisiae deletion strains, locus YMR263W, strain SAP30, stronger effect = lower value
[19] = S. cerevisiae deletion strains, locus YNL153C, strain GIM3, stronger effect = lower value
[20] = S. cerevisiae deletion strains, locus YNL298W, strain CLA4 (second series), stronger effect = lower value
[21] = S. cerevisiae deletion strains, locus YNL322C, strain KRE1, stronger effect = lower value
[22] = S. cerevisiae deletion strains, locus YNR030W, strain Alg12, stronger effect = lower value
[23] = S. cerevisiae deletion strains, locus YPL055C, strain LGE1, stronger effect = lower value
[24] = S. cerevisiae deletion strains, locus YPL241C, strain CIN2, stronger effect = lower value
[25] = S. cerevisiae deletion strains, locus YPR135W, strain CTF4, stronger effect = lower value

Measured: normalized growth

O=C(NCCSCc1ccco1)Nc1cc(Cl)cc(Cl)c1
inactive: S. cerevisiae deletion strains, locus YAR019C, strain CDC15, stronger effect = lower value 0.958 | S. cerevisiae deletion strains, locus YBL105C, strain PKC1, stronger effect = lower value 0.96 | S. cerevisiae deletion strains, locus YBR135W, strain CKS1, stronger effect = lower value 0.954 | S. cerevisiae deletion strains, locus YBR136W, strain MEC1, stronger effect = lower value 0.963 | S. cerevisiae deletion strains, locus YBR160W, strain CDC28, stronger effect = lower value 0.957 | [2] 0.976 | S. cerevisiae deletion strains, locus YDL017W, strain CDC7, stronger effect = lower value 0.956 | S. cerevisiae deletion strains, locus YDL028C, strain MPS1, stronger effect = lower value 0.966 | [3] 0.97 and 0.977 | S. cerevisiae deletion strains, locus YDL108W, strain KIN28, stronger effect = lower value 0.958 | S. cerevisiae deletion strains, locus YDL132W, strain cdc53, stronger effect = lower value 0.949 | S. cerevisiae deletion strains, locus YDL214C, strain PRR2, stronger effect = lower value 0.894 | S. cerevisiae deletion strains, locus YDR052C, strain DBF4, stronger effect = lower value 0.972 | S. cerevisiae deletion strains, locus YDR054C, strain cdc34, stronger effect = lower value 0.942 | [5] 0.908 | S. cerevisiae deletion strains, locus YDR226W, strain ADK1, stronger effect = lower value 0.965 | S. cerevisiae deletion strains, locus YDR477W, strain SNF1, stronger effect = lower value 0.885 | [6] 0.984 | S. cerevisiae deletion strains, locus YER123W, strain YCK3, stronger effect = lower value 0.842 | S. cerevisiae deletion strains, locus YER133W, strain GLC7, stronger effect = lower value 0.895 | S. cerevisiae deletion strains, locus YFL009W, strain cdc4, stronger effect = lower value 0.956 | S. cerevisiae deletion strains, locus YFL029C, strain CAK1, stronger effect = lower value 0.951 | S. cerevisiae deletion strains, locus YFR003C, strain YPI1, stronger effect = lower value 0.962 | S. cerevisiae deletion strains, locus YFR019W, strain FAB1, stronger effect = lower value 0.897 | S. cerevisiae deletion strains, locus YFR028C, strain CDC14, stronger effect = lower value 0.956 | S. cerevisiae deletion strains, locus YGR040W, strain KSS1, stronger effect = lower value 0.893 | S. cerevisiae deletion strains, locus YGR052W, strain FMP48, stronger effect = lower value 0.967 | [7] 0.957 | S. cerevisiae deletion strains, locus YGR092W, strain DBF2, stronger effect = lower value 0.914 | S. cerevisiae deletion strains, locus YHR079C, strain IRE1, stronger effect = lower value 0.853 | S. cerevisiae deletion strains, locus YHR082C, strain KSP1, stronger effect = lower value 0.866 | [9] 0.966 | S. cerevisiae deletion strains, locus YHR205W, strain SCH9, stronger effect = lower value 0.86 | S. cerevisiae deletion strains, locus YIL147C, strain SLN1, stronger effect = lower value 0.955 | S. cerevisiae deletion strains, locus YJL095W, strain BCK1, stronger effect = lower value 0.815 | S. cerevisiae deletion strains, locus YJL128C, strain PBS2, stronger effect = lower value 0.928 | S. cerevisiae deletion strains, locus YJL157C, strain FAR1, stronger effect = lower value 0.893 | S. cerevisiae deletion strains, locus YJR016C, strain ILV3, stronger effect = lower value 0.96 | [10] 0.932 | S. cerevisiae deletion strains, locus YJR066W, strain TOR1 (second series), stronger effect = lower value 0.946 | S. cerevisiae deletion strains, locus YJR066W, strain TOR1, stronger effect = lower value 0.824 | [11] 0.958 | S. cerevisiae deletion strains, locus YKL048C, strain ELM1, stronger effect = lower value 0.934 | S. cerevisiae deletion strains, locus YKL067W, strain YNK1, stronger effect = lower value 0.898 | S. cerevisiae deletion strains, locus YKL101W, strain HSL1, stronger effect = lower value 0.911 | S. cerevisiae deletion strains, locus YKL193C, strain SDS22, stronger effect = lower value 0.942 | S. cerevisiae deletion strains, locus YKL203C, strain TOR2, stronger effect = lower value 0.916 | [13] 0.953 | [14] 0.865 | S. cerevisiae deletion strains, locus YLR133W, strain CKI1, stronger effect = lower value 0.893 | S. cerevisiae deletion strains, locus YLR403W, strain SFP1, stronger effect = lower value 0.868 | S. cerevisiae deletion strains, locus YML070W, strain DAK1, stronger effect = lower value 0.879 | [16] 0.918 | S. cerevisiae deletion strains, locus YMR001C, strain CDC5, stronger effect = lower value 0.954 | S. cerevisiae deletion strains, locus YMR205C, strain PFK2 (second series), stronger effect = lower value 0.914 | [17] 0.976 | [18] 0.917 | S. cerevisiae deletion strains, locus YMR277W, strain FCP1, stronger effect = lower value 0.952 | S. cerevisiae deletion strains, locus YNL006W, strain LST8, stronger effect = lower value 0.951 | S. cerevisiae deletion strains, locus YNL020C, strain ARK1, stronger effect = lower value 0.879 | [19] 0.97 | S. cerevisiae deletion strains, locus YNL161W, strain CBK1, stronger effect = lower value 0.96 | S. cerevisiae deletion strains, locus YNL183C, strain NPR1, stronger effect = lower value 0.845 | S. cerevisiae deletion strains, locus YNL207W, strain RIO2, stronger effect = lower value 0.943 | S. cerevisiae deletion strains, locus YNL222W, strain SSU72, stronger effect = lower value 0.953 | [20] 0.879 | S. cerevisiae deletion strains, locus YNL307C, strain MCK1 (second series), stronger effect = lower value 0.888 | [21] 0.96 | [22] 0.897 | S. cerevisiae deletion strains, locus YOL078W, strain AVO1, stronger effect = lower value 0.948 | S. cerevisiae deletion strains, locus YOL136C, strain PFK27, stronger effect = lower value 0.853 | S. cerevisiae deletion strains, locus YOR061W, strain CKA2, stronger effect = lower value 0.9 | S. cerevisiae deletion strains, locus YOR119C, strain RIO1, stronger effect = lower value 0.954 | S. cerevisiae deletion strains, locus YOR231W, strain MKK1, stronger effect = lower value 0.863 | S. cerevisiae deletion strains, locus YOR329C, strain SCD5, stronger effect = lower value 0.956 | S. cerevisiae deletion strains, locus YPL031C, strain PHO85, stronger effect = lower value 0.872 | [23] 0.858 | S. cerevisiae deletion strains, locus YPL153C, strain RAD53, stronger effect = lower value 0.894 | S. cerevisiae deletion strains, locus YPL204W, strain HRR25, stronger effect = lower value 0.867 | S. cerevisiae deletion strains, locus YPL209C, strain IPL1, stronger effect = lower value 0.958 | [24] 0.937 | S. cerevisiae deletion strains, locus YPR025C, strain CCL1, stronger effect = lower value 0.952 | S. cerevisiae deletion strains, locus YPR106W, strain ISR1, stronger effect = lower value 0.959 | S. cerevisiae deletion strains, locus YPR111W, strain DBF20, stronger effect = lower value 0.957 | [25] 0.841 | S. cerevisiae deletion strains, strain NNK1, stronger effect = lower value 0.952 | S. cerevisiae deletion strains, strain TSCII, stronger effect = lower value 0.954
active: [1] 0.915 | [4] 0.724 | [12] 0.769 | S. cerevisiae deletion strains, locus YLR113W, strain HOG1, stronger effect = lower value 0.842 | [15] 0.759 | S. cerevisiae deletion strains, locus YPL256C, strain CLN2, stronger effect = lower value 0.818
0.822 (inactive) and 0.683 (active): [8]

CCCCNC(=O)NCCSCc1ccco1
inactive: [1] 1.01 | [2] 0.986 | [3] 0.982 | [4] 0.993 | [5] 1 | [6] 0.98 | [7] 0.994 | [8] 1.02 | [9] 0.99 | [10] 1.01 | [11] 1.01 | [12] 1 | [13] 0.991 | [14] 0.943 | [15] 1.02 | [16] 0.988 | [17] 0.989 | [18] 0.996 | S. cerevisiae deletion strains, locus YNL128W, strain TEP1, stronger effect = lower value 0.987 | [19] 1.01 | [20] 0.984 | [21] 0.99 | [22] 0.998 | [23] 1 | [24] 0.988 | [25] 1.05 | S. cerevisiae strains, strain wild type, stronger effect = lower value 0.98
